Inconclusive results are not listed. Active and inactive are the calls of the source. Calls come from the whole dose curve; as a rule, active = well fitted inhibition curve with a large enough effect; inconclusive = small, poorly fitted or top-dose-only effect; inactive = no such curve, though single readings can be large or run the other way.

In PubChem BioAssay AID720555 (National Center for Advancing Translational Sciences (NCATS), 2013) one finds Potency data, which are given here for 3 molecules.

RecQ-like DNA helicase BLM (Homo sapiens), sequence (P54132 whole entry, looked up): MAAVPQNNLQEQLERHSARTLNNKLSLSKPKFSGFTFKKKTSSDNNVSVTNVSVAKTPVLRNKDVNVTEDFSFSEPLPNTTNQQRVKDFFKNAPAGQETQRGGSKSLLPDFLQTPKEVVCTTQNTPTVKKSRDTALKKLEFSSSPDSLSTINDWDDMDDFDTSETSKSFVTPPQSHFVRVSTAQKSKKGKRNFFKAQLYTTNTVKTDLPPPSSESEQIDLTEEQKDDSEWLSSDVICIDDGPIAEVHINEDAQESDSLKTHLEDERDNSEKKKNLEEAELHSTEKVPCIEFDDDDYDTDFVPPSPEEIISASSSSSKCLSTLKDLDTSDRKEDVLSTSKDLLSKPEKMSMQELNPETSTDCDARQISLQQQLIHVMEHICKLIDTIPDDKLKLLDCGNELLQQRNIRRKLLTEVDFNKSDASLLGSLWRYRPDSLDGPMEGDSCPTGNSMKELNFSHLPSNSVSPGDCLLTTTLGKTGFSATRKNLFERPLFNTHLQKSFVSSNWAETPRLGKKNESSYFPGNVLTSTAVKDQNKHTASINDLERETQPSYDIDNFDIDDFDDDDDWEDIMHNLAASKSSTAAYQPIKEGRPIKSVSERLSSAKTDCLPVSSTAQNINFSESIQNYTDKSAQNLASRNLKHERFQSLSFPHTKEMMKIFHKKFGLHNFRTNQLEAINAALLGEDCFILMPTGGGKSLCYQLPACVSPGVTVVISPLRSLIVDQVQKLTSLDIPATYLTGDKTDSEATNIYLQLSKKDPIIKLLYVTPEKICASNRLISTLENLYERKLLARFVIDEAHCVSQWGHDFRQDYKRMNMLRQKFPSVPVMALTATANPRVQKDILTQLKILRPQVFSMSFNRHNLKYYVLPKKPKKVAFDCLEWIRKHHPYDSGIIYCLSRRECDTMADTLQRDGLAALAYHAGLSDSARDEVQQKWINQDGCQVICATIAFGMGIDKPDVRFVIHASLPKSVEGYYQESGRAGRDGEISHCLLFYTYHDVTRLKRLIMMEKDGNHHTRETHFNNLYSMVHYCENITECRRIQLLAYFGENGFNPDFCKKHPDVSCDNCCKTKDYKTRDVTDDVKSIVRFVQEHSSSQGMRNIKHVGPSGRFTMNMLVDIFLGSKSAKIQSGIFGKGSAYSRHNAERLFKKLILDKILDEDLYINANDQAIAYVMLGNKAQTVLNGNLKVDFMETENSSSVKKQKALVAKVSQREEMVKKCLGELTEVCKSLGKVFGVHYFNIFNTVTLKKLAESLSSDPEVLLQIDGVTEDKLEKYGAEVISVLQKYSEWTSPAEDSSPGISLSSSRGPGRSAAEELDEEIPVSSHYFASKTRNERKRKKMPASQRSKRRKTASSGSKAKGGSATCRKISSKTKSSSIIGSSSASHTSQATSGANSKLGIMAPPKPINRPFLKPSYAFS

In this assay the target is RecQ-like DNA helicase BLM (Homo sapiens) (UniProt P54132). Kind of assay: qHTS for Inhibitors of Bloom's syndrome helicase (BLM): Helicase DNA unwinding fluorescent orthogonal confirmatory assay for SAR. The settings on record: fluorescence, orthogonal confirmation. The source says:
Human RecQ DNA helicases participate in maintenance of genome stability and DNA repair. While other types of helicases have been explored as targets for drug development, members of the RecQ family have remained less well characterized. Mutations of the Bloom helicase gene have been associated with the rare human genetic disease called Bloom syndrome. […] Moreover, identified inhibitors can be used in cells and animal models to examine the consequences of inhibition on the survival of cancer cells where it has been shown that BLM plays an important role.
A fluorescence-based, biochemical assay in 1536 well format was developed to evaluate inhibition of BLM DNA unwinding activity. This assay was used to screen the MLPCN library. The resulting compounds were subjected to orthogonal and secondary biochemical assays to triage the initial hits, to classify compounds based on mode of action and to derive structure activity relationships (SARs) of candidate effectors. The data herein is the result of the Helicase DNA unwinding fluorescent orthogonal confirmatory assay. This fluorescent-based assay employs a purified BLM enzyme and utilizes gel electrophoresis to monitor the helicase-mediated unwinding of a fluorescently-labeled DNA substrate. For this assay decrease in the single-stranded DNA product band on the gel = inhibition of the BLM helicase activity. Inhibition is the desired outcome for this assay.
NIH Chemical Genomics Center [NCGC]
NIH Molecular Libraries Probe Centers Network [MLPCN]
Assay Submitter (PI): Opher Gileadi, Structural Genomics Consortium, University of Oxford, UK
Unwinding assay for the BLM helicase was carried out in a reaction buffer containing 50 mM Tris-HCl pH 7.5, 50mM NaCl, 2mM MgCl2, 2mM ATP, 1mM DTT, and 0.1 mg/ml BSA. Optimal substrate and enzyme concentrations as well as reaction times were determined experimentally. All reactions were performed at room temperature and terminated by the addition of loading buffer containing 20mM EDTA and 2.5% bromophenol blue. […] Substrate and product bands were quantified using ImageJ. […]
`N#Cc1ccc(NC(=O)Nc2nnc(-c3ccncc3)s2)cc1Cl`: the Potency is 1580 nM (active).

For `N#Cc1ccc(NC(=O)Nc2nnc(-c3ccncc3)s2)cc1Br`, the Potency is 1120 nM (active). `N#Cc1ccc(NC(=O)Nc2nnc(-c3ccncc3)s2)cc1C(F)(F)F`: the Potency was 5620 nM (active).
